Assay results published in PubChem BioAssay AID1159580 (chemical genetic matrix, 2015).
About 2,000 (36%) of roughly 5,500 compounds were called active. Not shown: some 18% with an inconclusive outcome. Cut-off read from the data, not from the text of the source: active = normalized growth mostly below about 0.91 (no sharp cut-off); inconclusive = no clear call, values can overlap the other calls; inactive = mostly above about 0.92. The list shows a part of the results.

Assay: chemical genetic growth profiling, strain panel (AID 1159580);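 note: tested at 20 µM; growth read once vehicle control cultures reached saturation at 30 °C; 1 = growth at the plate median or of vehicle wells; lower values mean less growth of the strain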
Conditions: growth OD

Measured: normalized growth

Cc1nnc(NS(=O)(=O)c2ccc(N)cc2)s1
inactive: S. cerevisiae deletion strains, locus YKL009W, strain mrt4, stronger effect = lower value 1.05 | S. cerevisiae deletion strains, locus YKL068W, stronger effect = lower value 0.996 | S. cerevisiae deletion strains, locus YKL085W, strain MDH1 (second series), stronger effect = lower value 0.998 | S. cerevisiae deletion strains, locus YKL085W, strain MDH1, stronger effect = lower value 0.998 | S. cerevisiae deletion strains, locus YKL160W, strain elf1, stronger effect = lower value 1.01 | S. cerevisiae deletion strains, locus YKL190W, strain CNB1, stronger effect = lower value 1.02 | S. cerevisiae deletion strains, locus YKR001C, strain vps1, stronger effect = lower value 1.02 | S. cerevisiae deletion strains, locus YKR026C, strain gcn3, stronger effect = lower value 1.01 | S. cerevisiae deletion strains, locus YKR091W, strain srl3, stronger effect = lower value 0.99 | S. cerevisiae deletion strains, locus YLL001W, strain dnm1, stronger effect = lower value 0.995 | S. cerevisiae deletion strains, locus YLL026W, stronger effect = lower value 0.998 | S. cerevisiae deletion strains, locus YLL041C, strain sdh2, stronger effect = lower value 1 | S. cerevisiae deletion strains, locus YLR027C, strain aat2, stronger effect = lower value 1.01 | S. cerevisiae deletion strains, locus YLR039C, strain RIC1, stronger effect = lower value 1.09 | S. cerevisiae deletion strains, locus YLR058C, strain SHM2, stronger effect = lower value 1.01 | S. cerevisiae deletion strains, locus YLR102C, strain apc9, stronger effect = lower value 0.985 | S. cerevisiae deletion strains, locus YLR113W, strain HOG1, stronger effect = lower value 0.966 | S. cerevisiae deletion strains, locus YLR221C, strain rsa3, stronger effect = lower value 1.01 | S. cerevisiae deletion strains, locus YLR258W, strain gsy2, stronger effect = lower value 0.997 | S. cerevisiae deletion strains, locus YLR262C, strain YPT6 (second series), stronger effect = lower value 0.99 | S. cerevisiae deletion strains, locus YLR262C, strain YPT6, stronger effect = lower value 1.07 | S. cerevisiae deletion strains, locus YLR268W, strain sec22, stronger effect = lower value 1.04 | S. cerevisiae deletion strains, locus YLR320W, strain mms22, stronger effect = lower value 0.99 | S. cerevisiae deletion strains, locus YLR330W, strain CHS5, stronger effect = lower value 1.01 | S. cerevisiae deletion strains, locus YLR342W, strain FKS1 (second series), stronger effect = lower value 1.04 | S. cerevisiae deletion strains, locus YLR342W, strain FKS1, stronger effect = lower value 0.996 | S. cerevisiae deletion strains, locus YLR357W, strain rsc2, stronger effect = lower value 1.03 | S. cerevisiae deletion strains, locus YLR370C, strain arc18, stronger effect = lower value 1.01 | S. cerevisiae deletion strains, locus YLR371W, strain rom2, stronger effect = lower value 0.984 | S. cerevisiae deletion strains, locus YLR384C, strain iki3, stronger effect = lower value 1 | S. cerevisiae deletion strains, locus YLR418C, strain cdc73, stronger effect = lower value 1.04 | S. cerevisiae deletion strains, locus YML016C, strain PPZ1, stronger effect = lower value 1.01 | S. cerevisiae deletion strains, locus YML032C, strain rad52, stronger effect = lower value 1.01 | S. cerevisiae deletion strains, locus YML120C, strain ndi1, stronger effect = lower value 0.987 | S. cerevisiae deletion strains, locus YML124C, strain tub3, stronger effect = lower value 1 | S. cerevisiae deletion strains, locus YMR058W, strain fet3, stronger effect = lower value 0.998 | S. cerevisiae deletion strains, locus YMR078C, strain ctf18, stronger effect = lower value 0.991 | S. cerevisiae deletion strains, locus YMR125W, strain sto1, stronger effect = lower value 0.998 | S. cerevisiae deletion strains, locus YMR129W, stronger effect = lower value 1.01 | S. cerevisiae deletion strains, locus YMR205C, strain PFK2, stronger effect = lower value 1 | S. cerevisiae deletion strains, locus YMR223W, strain ubp8, stronger effect = lower value 0.997 | S. cerevisiae deletion strains, locus YMR231W, strain pep5, stronger effect = lower value 1 | S. cerevisiae deletion strains, locus YMR263W, strain SAP30, stronger effect = lower value 1.01 | S. cerevisiae deletion strains, locus YMR307W, strain GAS1, stronger effect = lower value 0.987 | S. cerevisiae deletion strains, locus YNL067W, strain RPL9B, stronger effect = lower value 1.02 | S. cerevisiae deletion strains, locus YNL071W, strain lat1, stronger effect = lower value 0.993 | S. cerevisiae deletion strains, locus YNL128W, strain TEP1, stronger effect = lower value 1.03 | S. cerevisiae deletion strains, locus YNL153C, strain GIM3, stronger effect = lower value 1.01 | S. cerevisiae deletion strains, locus YNL183C, strain NPR1, stronger effect = lower value 0.953 | S. cerevisiae deletion strains, locus YNL209W, strain ssb2, stronger effect = lower value 1.01 | S. cerevisiae deletion strains, locus YNL233W, strain BNI4, stronger effect = lower value 1.01 | S. cerevisiae deletion strains, locus YNL248C, strain rpa49, stronger effect = lower value 1.01 | S. cerevisiae deletion strains, locus YNL250W, strain rad50, stronger effect = lower value 1.01 | S. cerevisiae deletion strains, locus YNL271C, strain bni1, stronger effect = lower value 1 | S. cerevisiae deletion strains, locus YNL298W, strain CLA4, stronger effect = lower value 1.03 | S. cerevisiae deletion strains, locus YNL307C, strain MCK1, stronger effect = lower value 1 | S. cerevisiae deletion strains, locus YNL322C, strain KRE1 (second series), stronger effect = lower value 0.999 | S. cerevisiae deletion strains, locus YNR049C, strain mso1, stronger effect = lower value 1 | S. cerevisiae deletion strains, locus YNR052C, strain pop2, stronger effect = lower value 0.989 | S. cerevisiae deletion strains, locus YOL006C, strain TOP1, stronger effect = lower value 1.04 | S. cerevisiae deletion strains, locus YOL012C, strain htz1 0.962 | S. cerevisiae deletion strains, locus YOL147C, strain pex11, stronger effect = lower value 0.986 | S. cerevisiae deletion strains, locus YOR001W, strain rrp6, stronger effect = lower value 1 | S. cerevisiae deletion strains, locus YOR061W, strain CKA2, stronger effect = lower value 1.01 | S. cerevisiae deletion strains, locus YOR069W, strain VPS5, stronger effect = lower value 1.01 | S. cerevisiae deletion strains, locus YOR070C, strain gyp1, stronger effect = lower value 1.01 | S. cerevisiae deletion strains, locus YOR080W, strain dia2, stronger effect = lower value 1 | S. cerevisiae deletion strains, locus YOR083W, strain WHI5, stronger effect = lower value 0.978 | S. cerevisiae deletion strains, locus YOR106W, strain vam3, stronger effect = lower value 1.02 | S. cerevisiae deletion strains, locus YOR136W, strain idh2, stronger effect = lower value 0.992 | S. cerevisiae deletion strains, locus YOR144C, strain elg1, stronger effect = lower value 0.992 | S. cerevisiae deletion strains, locus YOR184W, strain ser1, stronger effect = lower value 1.01 | S. cerevisiae deletion strains, locus YOR231W, strain MKK1, stronger effect = lower value 1.01 | S. cerevisiae deletion strains, locus YOR265W, strain rbl2, stronger effect = lower value 1 | S. cerevisiae deletion strains, locus YOR270C, strain vph1, stronger effect = lower value 1.02 | S. cerevisiae deletion strains, locus YOR290C, strain snf2, stronger effect = lower value 1 | S. cerevisiae deletion strains, locus YOR316C, strain cot1, stronger effect = lower value 0.99 | S. cerevisiae deletion strains, locus YPL051W, strain arl3, stronger effect = lower value 1 | S. cerevisiae deletion strains, locus YPL078C, strain atp4, stronger effect = lower value 0.999 | S. cerevisiae deletion strains, locus YPL106C, strain sse1, stronger effect = lower value 1.02 | S. cerevisiae deletion strains, locus YPL240C, strain hsp82, stronger effect = lower value 1.02 | S. cerevisiae deletion strains, locus YPL241C, strain CIN2, stronger effect = lower value 1.01 | S. cerevisiae deletion strains, locus YPL256C, strain CLN2, stronger effect = lower value 0.979 | S. cerevisiae deletion strains, locus YPR119W, strain clb2, stronger effect = lower value 0.989 | S. cerevisiae deletion strains, locus YPR141C, strain kar3, stronger effect = lower value 1.01 | S. cerevisiae deletion strains, locus YPR163C, strain tif3, stronger effect = lower value 0.992 | S. cerevisiae deletion strains, locus YPR167C, strain met16, stronger effect = lower value 0.997 | S. cerevisiae deletion strains, strain wtn01, stronger effect = lower value 1.02 | S. cerevisiae strains, strain wild type, stronger effect = lower value 1.01
